From PubChem BioAssay
The list is not random: actives were taken first. Their share in the collection is about 2.5%.
p53ts 32C tox = p53ts cell cytotoxicity, permissive temperature; 0.93% of 130,000 active; H1299-p53A138V at 32C, ATP luminescence viability, 24 h; Potency, µM (doses to about 46.1 µM), inactives show at the highest dose activity change, negative = cytotoxicity, usual class: cytotoxic;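 note: 0% = DMSO and -100% = full killing by reference compound; nearly all actives have a fitted effect of over 55% in size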
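ATP-content luminescence (ATPlite) read-out after 24 h compound exposure at 32C in H1299-p53A138V cells (600/well). Tested up to 46 uM. Normalized to DMSO (0%) and 100 uM tamoxifen (100% killing); Hill-fit AC50.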
Caspase-7 inhib = blocks human caspase-7 allosterically or competitively; recombinant caspase-7, Ac-DEVD-AFC fluorescence rate; Potency, µM (titrated, usually from 57.5 µM), without a hit: at the highest dose activity change, negative = inhibition, actives largely listed as inhibitors; 0.02% of 75,000 active; active = well fitted inhibition curve with a large enough effect in the main read-out, with a control signal flat, not every such curve was filed as active; inconclusive = small, poorly fitted or top-dose-only effect, or a change in a side signal; note: % of control where 0% means no effect
IkB signaling = IkB pathway inhibition in ABC-DLBCL cells; AID 445; Potency, µM (titrated, usually from 57.1 µM), for inactives: at the highest dose IkBa stabilization activation; ABC-DLBCL IkBa-CBG/CBR dual luciferase ratio, 4 h; response scale: scaled: untreated 0%, proteasome inhibitor 100%; 0.04% of 110,000 active; active = well fitted curve in the direction sought with a large enough effect in the signal ratio, not every such curve was filed as active; inconclusive = small, poorly fitted or top-dose-only effect, or a change in a side signal; the % refers to the signal ratio;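 note: the direction sought is a rising ratio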
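In this assay, an IκBα–CBG68 fusion accumulates when IKK-driven degradation is blocked; native CBR normalizes for cell number. OCI-Ly3 cells were treated 4 h with compound and doxycycline, then green and red light read after Chroma-Glo addition.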
p53ts 39C kill = p53ts cell cytotoxicity, nonpermissive temperature | H1299-p53A138V viability at 39C, ATP luminescence, 24 h | 1.5% of 130,000 active | Potency, µM (doses to about 46.1 µM), for the others: top-dose activity change, negative = cell killing, actives largely listed as cytotoxic; note: % is set by controls: 0 for no effect and ±100 for the full control effect; nearly all actives have a fitted effect of over 55% in size
FLuc inh = firefly luciferase inhibition. 2.2% of 72,000 active. Potency, µM (highest dose often 57.1 µM), for the others: top-dose activity change, negative = inhibition, most hits filed as inhibitors. purified firefly luciferase, luminescence, 8 min. P08659; note: % is set by controls: 0 for no effect and ±100 for the full control effect; nearly all actives have a fitted effect of over 40% in size
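Here, luciferase activity is measured as luminescence following an 8 min room-temperature reaction at 10 uM ATP, pH 7.2. Every library sample is titrated.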
Caspase-1 inhib = blocks human caspase-1 allosterically or competitively; P29466; Caspase-1 enzyme, Ac-WEHD-AFC fluorogenic rate; Potency, µM (doses to about 57.5 µM), for the others: top-dose activity change, negative = inhibition, hits mostly inhibitors; 0.03% of 75,000 active;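 note: plate controls were vehicle for no effect and no substrate for full effect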
Starred values were filed as active, the others as inactive; [ ] = remark or other dose. Unless noted, calls come from the whole dose curve; as a rule, active = well fitted curve in the direction sought with a large enough effect; inconclusive = small, poorly fitted or top-dose-only effect, or another doubt; inactive = no such curve, though single readings can be large; an effect the other way counts as inactive or inconclusive. Potency is the fitted concentration of half-maximal effect.

`Cc1ccc(NC(=O)Cn2c(=O)n(CC(=O)NCCc3ccccc3)c(=O)c3ccccc32)cc1C` gave p53ts 32C tox -28%, IkB signaling inconclusive and p53ts 39C kill 10µM*.
For COc1cccc(C(=O)Nc2ccc(NC(=O)C(C)(C)C)cn2)c1 the results were p53ts 32C tox 4µM*, Caspase-7 inhib -4%, IkB signaling 2%, p53ts 39C kill 3.2µM*, FLuc inh 4µM* and Caspase-1 inhib 1%.
Screening Cc1oc(-c2cccc(Cl)c2)nc1CN1CCC(C(=O)NC(C)c2ccccc2)CC1 (configuration not stated) returned p53ts 32C tox 0%, IkB signaling inconclusive and p53ts 39C kill -6%.
`O=C(CSc1nccn1-c1ccccc1)Nc1ccc2c(c1)OCO2` gave p53ts 32C tox -20%, Caspase-7 inhib -1%, IkB signaling 1%, p53ts 39C kill 0%, FLuc inh -15% and Caspase-1 inhib 1%.
For CCC(=O)Nc1nc2ccc(S(C)(=O)=O)cc2s1 the results were p53ts 32C tox -13% and p53ts 39C kill 14%.
COc1ccc2oc(C(=O)OCC(=O)c3ccc4c(c3)OCCO4)c(C)c2c1 was read as p53ts 32C tox 0%, Caspase-7 inhib 6%, IkB signaling 0%, p53ts 39C kill 0%, FLuc inh -46% and Caspase-1 inhib 0%.
Screening CCOC(=O)c1sc2nc3c(cc2c1N)COC(C)(C)C3 returned p53ts 32C tox -18%, Caspase-7 inhib -18%, IkB signaling 0%, p53ts 39C kill -7%, FLuc inh 20µM* and Caspase-1 inhib inconclusive.
For CN(C)c1ccc(-c2nccc(NCc3cccs3)n2)cc1 the results were p53ts 32C tox 7.9µM*, Caspase-7 inhib -7%, IkB signaling 13%[11.4 µM], p53ts 39C kill 5µM*, FLuc inh 0.5µM* and Caspase-1 inhib -4%.
Screening Cc1[nH]c2ccccc2c1SCC(=O)N1CCOCC1 returned p53ts 32C tox -5%, Caspase-7 inhib 0%, IkB signaling 1%, p53ts 39C kill 13µM*, FLuc inh 1% and Caspase-1 inhib -7%.
Screening Cc1ccc(C)c(CSc2c(C(C)C)cnc3c2c(=O)n(C)c(=O)n3C)c1 returned p53ts 32C tox -14%, IkB signaling 1% and p53ts 39C kill 4%.
`COc1cccc(Cn2c(=O)c(-c3ccc(Cl)cc3)nc3cnc(N4CCNCC4)nc32)c1` gave p53ts 32C tox 13µM*, Caspase-7 inhib inconclusive, IkB signaling -6%[11.4 µM], p53ts 39C kill inconclusive and FLuc inh -1%[11.4 µM].
For CCOC(=O)Cn1c(=O)oc2cc(S(=O)(=O)N3CCCc4ccccc43)ccc21 the results were p53ts 32C tox -6%, Caspase-7 inhib -3%, IkB signaling 21%, p53ts 39C kill 7%, FLuc inh 0% and Caspase-1 inhib -7%.
Cc1ccc2nc(Cl)c3cc(C(=O)NCCCN(C)Cc4ccccc4)sc3c2c1 was read as p53ts 32C tox inconclusive, IkB signaling inconclusive and p53ts 39C kill 13µM*.
O=C1c2oc3ccccc3c(=O)c2C(c2cccnc2)N1Cc1ccco1 (configuration not stated) was read as p53ts 32C tox -25%, Caspase-7 inhib -3%, IkB signaling 4%, p53ts 39C kill -22%, FLuc inh 3.2µM* and Caspase-1 inhib -3%.
Cc1c(C(=O)N2CCc3ccccc3C2)sc2nc(-c3ccccc3)cn12 was read as p53ts 32C tox -2%, Caspase-7 inhib -2%, IkB signaling inconclusive, p53ts 39C kill -12%, FLuc inh -1% and Caspase-1 inhib -8%.
`Cc1cccc(-n2ncc3c(N4CCCCCC4)ncnc32)c1` gave p53ts 32C tox inconclusive, IkB signaling inconclusive and p53ts 39C kill 4µM*.
Screening COc1cc(C2c3c(oc4ccc(Cl)cc4c3=O)C(=O)N2Cc2ccco2)cc(OC)c1OC (configuration not stated) returned p53ts 32C tox 5%, Caspase-7 inhib -3%, IkB signaling -1%, p53ts 39C kill -3%, FLuc inh 4% and Caspase-1 inhib 0%.
Cc1cccc(-c2noc(-c3ccccc3C(=O)NCC3CCCO3)n2)c1 (configuration not stated) was read as p53ts 32C tox -20%, Caspase-7 inhib 1%, IkB signaling -2%, p53ts 39C kill -23%, FLuc inh 16µM* and Caspase-1 inhib 0%.
Cc1ccc(C(=O)Nc2ccc(C(=O)OCc3cc(=O)n4ccsc4n3)cc2)cc1 was read as p53ts 32C tox 15%, IkB signaling -3% and p53ts 39C kill -13%.
Screening CCn1c(COc2ccccc2C)nnc1SCC(=O)N1CCC(C)CC1 returned p53ts 32C tox -12%, Caspase-7 inhib 0%, IkB signaling 4%, p53ts 39C kill -6%, FLuc inh 2% and Caspase-1 inhib 0%.
Clc1ccc(OCc2nc(-c3ccncc3)no2)c(Cl)c1 was read as p53ts 32C tox inconclusive, Caspase-7 inhib -7%, IkB signaling inconclusive, p53ts 39C kill inconclusive, FLuc inh 16µM* and Caspase-1 inhib -5%.
COCCN(CC(=O)NCC1CCCO1)C(=O)CCC(=O)Nc1cc(C)ccn1 (configuration not stated) was read as p53ts 32C tox -2% and p53ts 39C kill 19%.
Screening CCN1CCN(C(=O)C2CCN(C(=O)c3cc4sccc4n3CC)CC2)CC1 returned p53ts 32C tox 6%, Caspase-7 inhib 1%, IkB signaling 1%, p53ts 39C kill -2%, FLuc inh 1% and Caspase-1 inhib 1%.
For CNC1=C(Cl)C(=O)c2ccncc2C1=O the results were p53ts 32C tox 1.6µM*, Caspase-7 inhib -24%, p53ts 39C kill 4µM* and Caspase-1 inhib inconclusive.
CCOC(=O)c1nn(-c2cc(C(=O)OC)cc(C(=O)OC)c2)cc1O was read as p53ts 32C tox -8%, Caspase-7 inhib -2%, IkB signaling -1%, p53ts 39C kill -7%, FLuc inh 2% and Caspase-1 inhib 4%.
`COc1ccc(S(=O)(=O)N(CC(=O)Nc2ccc3c(c2)OCO3)c2ccccc2OC)cc1` gave p53ts 32C tox -7%, Caspase-7 inhib -4%, IkB signaling inconclusive, p53ts 39C kill 2%, FLuc inh 0% and Caspase-1 inhib -2%.
CCOc1ccccc1NC(=O)c1ccc2c(Cl)c3c(nc2c1)CCCC3 was read as p53ts 32C tox -12%, IkB signaling inconclusive and p53ts 39C kill -21%.
Screening CCCCS(=O)(=O)/C=C\C=C/S(=O)(=O)CCCC returned p53ts 32C tox 20µM*, Caspase-7 inhib -4%, IkB signaling inconclusive, p53ts 39C kill inconclusive, FLuc inh -14% and Caspase-1 inhib -1%.
`CC(C)=CC(=O)Nc1ccc(Br)cc1` gave p53ts 32C tox -24%, Caspase-7 inhib 0%, IkB signaling -1%, p53ts 39C kill -15%, FLuc inh 20µM* and Caspase-1 inhib 0%.
Screening COc1cccc(C2CC(c3ccccc3Cl)Nc3ncnn32)c1 (configuration not stated) returned p53ts 32C tox -4%, Caspase-7 inhib 0%, IkB signaling -2%, p53ts 39C kill -4%, FLuc inh 1% and Caspase-1 inhib 0%.
